Reference: PubChem BioAssay (EPA / NIEHS)
Several values for one entry are separate records, joined by “and”; a condition that tells them apart may be missing. Equal values may be shown once. Inconclusive results are not listed. Where a structure was tested more than once in an assay, its records may differ in their call. Activity calls are given as the source filed them. Rule for the calls, unless noted: active = hit-call score of the fitted dose curve at least 0.9, where 1 is the maximum; inactive = score below 0.9.

Assay: CCTE_Harrill_HTTr_CellCount_MCF7: CCTE's Cell Proliferation Assessment for the High-Throughput Transcriptomics (HTTr) Platform, Harrill Lab (AID 2284012; active = hit-call score of the fitted dose curve at least 0.9, where 1 is the maximum;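 note: cells exposed to compound for six hours; intended direction is loss of nuclei count meaning fewer cells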)
How it was run: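 MCF7 cells exposed 6 hours to an eight-point dilution series; Hoechst-stained nuclei counted by high-content imaging. Bidirectional curve fitting against DMSO baseline.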

Row | Compound | outcome | AC50
1 | FC(F)C(F)(F)OCC(Cn1cncn1)c1ccc(Cl)cc1Cl (stereo not drawn) | inactive | –
2 | C=C(C)[C@H]1Cc2c(ccc3c2O[C@@H]2COc4cc(OC)c(OC)cc4[C@@H]2C3=O)O1 | inactive | –
3 | CC(=NC#N)N(C)Cc1ccc(Cl)nc1 | inactive | –
4 | CCCOCC(=Nc1ccc(Cl)cc1C(F)(F)F)n1ccnc1 | inactive | –
5 | CCc1cccc(C)c1N(C(=O)CCl)C(C)COC (stereo not drawn) | inactive | –
6 | Nc1c(Cl)cc([N+](=O)[O-])cc1Cl | inactive | –
7 | O=C(O)c1cc(Oc2ccc(C(F)(F)F)cc2Cl)ccc1[N+](=O)[O-] | inactive | –
8 | C[N+]1(C)CCCCC1 | inactive | –
9 | CCOP(=O)(NC(C)C)Oc1ccc(SC)c(C)c1 (stereo not drawn) | inactive | –
10 | CC[C@H](C)[C@H]1O[C@]2(C=C[C@@H]1C)C[C@@H]1C[C@@H](C/C=C(\C)[C@@H](O[C@H]3C[C@H](OC)[C@@H](O[C@H]4C[C@H](OC)[C@@H](NC)[C@H](C)O4)[C@H](C)O3)[C@@H](C)/C=C/C=C3\CO[C@@H]4[C@H](O)C(C)=C[C@@H](C(=O)O1)[C@]34O)O2 | – | 50 µM (active)
11 | N#CSCSC#N | – | 92.6 µM (active)
12 | COP(=O)(NC(C)=O)SC (stereo not drawn) | inactive | –
13 | CCOP(=S)(OCC)Oc1ccc2c(C)c(Cl)c(=O)oc2c1 | inactive | –
14 | O=[N+]([O-])c1cc(C(F)(F)F)c(Cl)c([N+](=O)[O-])c1Nc1ncc(C(F)(F)F)cc1Cl | inactive | –
15 | CNC(=O)ON=C(SC)C(=O)N(C)C | inactive | –
16 | CN(C)[C@@H]1C(=O)C(C(N)=O)=C(O)[C@@]2(O)C(=O)C3=C(O)c4c(O)cccc4[C@@](C)(O)[C@H]3[C@H](O)[C@@H]12 | inactive | –
17 | CC(C)=CC1C(C(=O)OCN2C(=O)C3=C(CCCC3)C2=O)C1(C)C (stereo not drawn) | inactive | –
18 | CC(COc1ccc(Oc2ccccc2)cc1)Oc1ccccn1 (stereo not drawn) | inactive | –
19 | CCc1cnc(C2=NC(C)(C(C)C)C(=O)N2)c(C(=O)O)c1 (stereo not drawn) | inactive | –
20 | COP(=O)(OC)C(O)C(Cl)(Cl)Cl (stereo not drawn) | inactive | –
21 | CC1=NNC(=O)N(/N=C/c2cccnc2)C1 | inactive | –
22 | C[Si](Cn1cncn1)(c1ccc(F)cc1)c1ccc(F)cc1 | inactive | –

Assay: CCTE_Shafer_MEA_acute_burst_duration_mean: CCTE's Neural Acute Assay for Mean Burst Duration, Shafer Lab (AID 2284014);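 note: hits are decreases in mean burst duration relative to DMSO controls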
How it was run: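 Read-out is the per-well percent change in mean burst duration (first to last spike within a single-electrode burst) between 40-min recordings before and after compound. Cultures were primary rat cortical neurons on MEAs, dosed at 0.03-40 uM on DIV 13 or 15.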

Row | Compound | outcome | AC50
23 | FC(F)C(F)(F)OCC(Cn1cncn1)c1ccc(Cl)cc1Cl (stereo not drawn) | inactive | –
24 | C=C(C)[C@H]1Cc2c(ccc3c2O[C@@H]2COc4cc(OC)c(OC)cc4[C@@H]2C3=O)O1 | inactive | –
25 | CC(=NC#N)N(C)Cc1ccc(Cl)nc1 | inactive | –
26 | COc1cc(OC)nc(Sc2cccc(Cl)c2C(=O)O)n1 | inactive | –
27 | CCCOCC(=Nc1ccc(Cl)cc1C(F)(F)F)n1ccnc1 | – | 6.29 µM (active)
28 | CCc1cccc(C)c1N(C(=O)CCl)C(C)COC (stereo not drawn) | inactive | –
29 | CC(C)[C@H](C(=O)O[C@H](C#N)c1cccc(Oc2ccccc2)c1)c1ccc(Cl)cc1 | inactive | –
30 | CCOP(=S)(Oc1cnc(C(C)(C)C)nc1)OC(C)C (stereo not drawn) | inactive | –
31 | CN1COCN(Cc2cnc(Cl)s2)C1=N[N+](=O)[O-] | inactive | –
32 | CCOC(=O)CC(SP(=O)(OC)OC)C(=O)OCC (stereo not drawn) | inactive | –
33 | Nc1c(Cl)cc([N+](=O)[O-])cc1Cl | inactive | –
34 | CSC1=N[C@@](C)(c2ccccc2)C(=O)N1Nc1ccccc1 | inactive | 32 µM (active)
35 | C#CCC1=C(C)C(OC(=O)C2C(C=C(C)C)C2(C)C)CC1=O (stereo not drawn) | – | 15.5 µM (active)
36 | O=C(O)c1cc(Oc2ccc(C(F)(F)F)cc2Cl)ccc1[N+](=O)[O-] | inactive | –
37 | C[N+]1(C)CCCCC1 | inactive | –
38 | CN(C)NC(=O)CCC(=O)O | inactive | –
39 | CCOP(=O)(NC(C)C)Oc1ccc(SC)c(C)c1 (stereo not drawn) | inactive | –
40 | CC[C@H](C)[C@H]1O[C@]2(C=C[C@@H]1C)C[C@@H]1C[C@@H](C/C=C(\C)[C@@H](O[C@H]3C[C@H](OC)[C@@H](O[C@H]4C[C@H](OC)[C@@H](NC)[C@H](C)O4)[C@H](C)O3)[C@@H](C)/C=C/C=C3\CO[C@@H]4[C@H](O)C(C)=C[C@@H](C(=O)O1)[C@]34O)O2 | – | 38.2 µM (active) and 1.5 µM (active)
41 | N#CSCSC#N | inactive | –
42 | CCOP(=S)(OCC)SCCSCC | inactive | –
43 | COP(=O)(NC(C)=O)SC (stereo not drawn) | inactive | –
44 | CCOP(=S)(OCC)Oc1ccc2c(C)c(Cl)c(=O)oc2c1 | inactive | –
45 | O=[N+]([O-])c1cc(C(F)(F)F)c(Cl)c([N+](=O)[O-])c1Nc1ncc(C(F)(F)F)cc1Cl | – | 1.59 µM (active)
46 | CNC(=O)ON=C(SC)C(=O)N(C)C | inactive | –
47 | CN(C)[C@@H]1C(=O)C(C(N)=O)=C(O)[C@@]2(O)C(=O)C3=C(O)c4c(O)cccc4[C@@](C)(O)[C@H]3[C@H](O)[C@@H]12 | inactive | –
